Rows were chosen to be rich in hits. Some 9.2% of all compounds tested hit in one or more screens of this group.
SMN2 splice enh: enhancers of SMN2 splice variant expression; 2.8% of 210,000 active; Potency, µM (doses to about 46.1 µM), without a hit: at the top dose activity change, positive = activation, hits mostly activators; HEK293 SMN2-luciferase splicing reporter, luminescence, 30-36 h; note: % of control where 0% means no effect; nearly all actives have a fitted effect of over 55% in size
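HEK293 cells carry an SMN2 […]–luciferase reporter in which exon 7 inclusion puts luciferase in frame. Cells were plated 10-12 h before compound addition, then incubated 30-36 h at 37C. ONE-Glo luminescence was read; sodium butyrate at 4.5 mM final served as control.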
ELG1 DNA repair: blocks ELG1-dependent DNA repair in HEK293T cells; 2.3% of 330,000 active; HEK293T ELG1-luciferase reporter, luminescence, 16 h; DNA damage induced by 5-fluorouridine; Potency, µM (titrated, usually from 46.1 µM), without a hit: top-dose activity change, negative = inhibition, actives largely listed as inhibitors; note: % is set by controls: 0 for no effect and ±100 for the full control effect; nearly all actives have a fitted effect of over 55% in size
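5-Fluorouridine DNA damage + compound/DMSO, 2,000 cells/well, 16 h, 37 °C/5% CO2. ONE-Glo, 30 min RT, luminescence. Readout = decrease in reporter signal.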
NPC1 promoter act: NPC1 promoter activation. Huh7 NPC1 promoter luciferase reporter, 24 h. Potency, µM (titrated, usually from 9.22 µM), for inactives: top-dose activation, hits mostly activators. 2.4% of 320,000 active; note: % of control where 0% means no effect; nearly all actives have a fitted effect of over 60% in size
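Quantitative HTS used a cell-based reporter: Huh7 cells stably bearing the NPC1 promoter upstream of luciferase were treated with compounds for 24 h, and promoter activation was read as luminescence.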
ELG1 genotoxic: inducers of genotoxicity in HEK293T ELG1-luciferase cells | HEK293T ELG1-luciferase reporter, luminescence, 16 h | Potency, µM (series often up to 46 µM), for inactives: at the top dose activity change, positive = activation, most hits filed as activators | 1.3% of 330,000 active; note: % of control where 0% means no effect; nearly all actives have a fitted effect of over 60% in size
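Genotoxic stress is detected as increased luminescence from luciferase-tagged ELG1 in HEK293T cells, measured with ONE-Glo after a 16 hr treatment at 37 °C.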
FLuc counter: counter-screen for miR-21 project: firefly luciferase inhibitors or activators; 6.9% of 360,000 active; Potency, µM (titrated, usually from 57.5 µM), for the others: at the top dose activity change, negative = inhibition, usual class: inhibitors; purified FLuc, Km substrates, luminescence inhibition; P08659;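 note: plate controls were vehicle for no effect and reference inhibitor for full effect; nearly all actives have a fitted effect of over 55% in size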
Target sequence (P08659 whole entry, looked up): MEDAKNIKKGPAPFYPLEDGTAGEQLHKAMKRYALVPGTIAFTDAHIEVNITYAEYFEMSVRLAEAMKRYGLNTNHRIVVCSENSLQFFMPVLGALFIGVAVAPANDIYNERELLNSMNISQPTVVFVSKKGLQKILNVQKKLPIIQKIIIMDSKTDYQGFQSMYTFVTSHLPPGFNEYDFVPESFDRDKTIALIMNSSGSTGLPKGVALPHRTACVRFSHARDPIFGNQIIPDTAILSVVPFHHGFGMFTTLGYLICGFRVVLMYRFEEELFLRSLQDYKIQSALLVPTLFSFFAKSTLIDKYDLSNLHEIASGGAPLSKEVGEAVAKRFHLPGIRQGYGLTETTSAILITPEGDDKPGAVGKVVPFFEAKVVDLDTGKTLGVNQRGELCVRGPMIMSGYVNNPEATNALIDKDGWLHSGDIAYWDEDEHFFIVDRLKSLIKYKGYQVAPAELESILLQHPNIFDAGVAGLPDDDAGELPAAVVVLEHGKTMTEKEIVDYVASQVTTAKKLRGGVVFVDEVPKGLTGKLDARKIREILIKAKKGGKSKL
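Biochemical qHTS of compounds, final roughly 60 µM downward over six points, against 10 nM purified firefly luciferase using Km concentrations of substrates (10 uM D-luciferin, 10 uM ATP) in Tris acetate pH 7.5 buffer; luminescence output.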
Rab9 promoter act: activates the Rab9 promoter | 2.8% of 320,000 active | AID 485297 | Huh7 Rab9 promoter-luciferase reporter, luminescence, 24 h | Potency, µM (series often up to 9.22 µM), inactives show top-dose activation, negative = inhibition, hits mostly activators; note: % of control where 0% means no effect; nearly all actives have a fitted effect of over 60% in size
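Cell-based reporter: Huh7 stable for Rab9 promoter-driven luciferase, plated in reduced-serum medium with 10% FBS at 1500 cells/well, compound-treated 24 h at 37 °C, luminescence read after 10 min reagent.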
Active calls of the source: *; u = inconclusive; x = not tested or not shown. Calls come from the whole dose curve; as a rule, active = well fitted curve in the direction sought with a large enough effect; inconclusive = small, poorly fitted or top-dose-only effect, or another doubt; inactive = no such curve, though single readings can be large; an effect the other way counts as inactive or inconclusive. Potency is the fitted concentration of half-maximal effect.

SMILES	SMN2 splice enh	ELG1 DNA repair	NPC1 promoter act	ELG1 genotoxic	FLuc counter	Rab9 promoter act
O=C(NC1CCCCC1)c1cc2ccccc2cc1O	x	22%	u	4%	17µM*	22%
COc1ccc2c(c1)CCc1c(C(=O)Nc3ccc(F)c(Cl)c3)noc1-2	10%	x	x	x	6%	x
Cc1ccc(C2=NNC(=Nc3ccc(F)cc3)SC2)cc1	-1%	-3%	30%	-1%	17µM*	18%
CN(CC(=O)Nc1ccccc1Br)C(=O)c1cccnc1Nc1cccc(C(F)(F)F)c1	x	u	-3%	-18%	0%	4%
O=C(O)CC12CC3CC(C1)CC(n1ncc(N4CCC5(CC4)OCCO5)c(Cl)c1=O)(C3)C2	x	23µM*	-4%	-1%	-1%	3%
CCOc1ccc(CCNC(=O)Cn2ncn3nc(-c4ccc(OC)cc4)cc3c2=O)cc1	x	u	14%	u	-5%	19%
O=C(Nc1ccc2oc(-c3ccccc3F)nc2c1)c1ccccc1F	x	u	2.2µM*	16%	4.8µM*	3.5µM*
CCCC(=O)Nc1ccc(-c2cn3cccnc3n2)cc1	x	u	28%	13%	17µM*	u
COc1ccc(CNCCCSc2nnnn2C)c(OC)c1	x	x	x	x	4%	x
Fc1ccc(-c2nc(-c3cccs3)no2)cc1	x	u	2µM*	u	1.3µM*	1.8µM*
COc1ccc(-c2cc(C(F)(F)F)nc(SCC(=O)N3CCCCC3)n2)cc1	8%	x	x	x	-3%	x
CCCSC1=N/C(=C\C=C\c2ccco2)C(=O)S1	-6%	5%	-2%	0%	11µM*	1%
CC(=O)N1c2ccc(N=Cc3cc(Br)cc(Br)c3O)cc2CC1C (stereo not drawn)	x	-2%	-3%	2%	9.5µM*	1%
COc1cc(NC(=S)NC(=O)c2cccs2)ccc1NC(=O)C(C)C	8%	2%	19%	-2%	u	27%
CC(C)Cn1c(SCC(=O)N2CCc3ccccc3C2)nc2cc(Cl)ccc2c1=O	-38%	18µM*	-2%	-10%	2%	-1%
Clc1ccc2c(c1)[C@H]1OCC[C@H]1[C@@H](c1ccco1)N2	22µM*	u	u	u	4.8µM*	u
O=C(Nc1cccc(-c2csc(-c3ccccc3)n2)c1)c1cccs1	-23%	0%	4%	-12%	11µM*	-1%
Cc1nc2ccc(Oc3ccccc3)cc2s1	x	u	15%	5%	17µM*	12%
COc1ccc(SCC(=O)c2cc(C)c(OC(=S)N(C)C)c(C)c2)cc1	-12%	-14%	27%	15%	17µM*	u
CC(=O)c1ccc(Nc2ccc(-c3ccccc3C)nn2)cc1	11µM*	u	u	u	9.5µM*	1.6µM*
CC(C)(C)c1ccc(C(=O)NCC(=O)OCC(=O)Nc2ccc3c(c2)OCCO3)cc1	4%	u	8%	-1%	3.4µM*	2%
COc1ccc(C(=O)Nc2nnc(C)s2)cc1	11µM*	x	x	x	13µM*	x
Cc1ccc(C)c(N2CCN(C(c3ccccc3)c3nnc(-c4ccccc4F)o3)CC2)c1 (stereo not drawn)	-23%	x	x	x	u	x
CCOC(=O)CSc1nc2ccc(N)cc2s1	4%	5%	-2%	8%	19µM*	0%
N#Cc1ccccc1NC(=O)CSc1nc(-c2ccccc2)cc(C(F)(F)F)c1C#N	-3%	x	x	x	1%	x
SMILES	SMN2 splice enh	ELG1 DNA repair	NPC1 promoter act	ELG1 genotoxic	FLuc counter	Rab9 promoter act
COc1ccc(-c2nnc(-c3ccc(N)cc3)o2)cc1	13µM*	u	u	7.3µM*	3.4µM*	u
Cc1ccc(NC(=O)CN2C(=O)NC3(CCCCC3C)C2=O)cc1S(=O)(=O)N1CCCCC1 (stereo not drawn)	x	-1%	-3%	-9%	2%	-1%
Oc1c(Br)cc(C2N=C(c3ccccc3)NO2)cc1Br (stereo not drawn)	-20%	u	18%	19%	17µM*	8%
COc1cc(/C=C2\SC(=Nc3ccc(O)cc3)NC2=O)cc(OC)c1O	x	-27%	-17%	u	-1%	-9%
O=C(Oc1ccc2ccccc2c1)c1ccccc1	-12%	u	0%	u	2.4µM*	-2%
O=C(Nc1nc2ccccc2[nH]1)c1ccc(Br)o1	13µM*	u	u	u	9.5µM*	u
Cn1nccc1C(=O)Oc1cccc(/C=N/NC(=O)c2ccccc2O)c1	x	u	-1%	u	9.5µM*	9%
COc1ccc(NC(=O)/C=C/c2cccc(C(F)(F)F)c2)cn1	x	18µM*	-2%	-22%	u	-1%
NC(=O)c1c(NC(=O)c2cnccn2)sc2c1CCCC2	u	u	u	u	2.7µM*	2µM*
N/C(=N\OC(=O)CCC1CCCC1)c1cccnc1	15%	u	-1%	6%	13µM*	0%
Cc1cccc(NC(=O)CSc2ccc(-c3ccc4c(c3)OCO4)nn2)c1C	25%	u	0%	10%	2%	-1%
Cc1ccc(CNC(=O)c2cc(-c3ccc(C)cc3)nc3n[nH]c(-c4cccc([N+](=O)[O-])c4)c23)cc1	x	x	x	x	-1%	x
O=C(CCCN1C(=O)/C(=C\c2ccccc2)SC1=S)Nc1ccc(C(=O)O)cc1	x	-14%	-6%	-2%	17µM*	-4%
C/C(=N\OCc1nc2ccccc2c(=O)n1/N=C/c1cc(C)cc([N+](=O)[O-])c1O)c1ccccc1	x	u	13%	u	27µM*	-5%
COc1ccc(OC)c(CCNC(=O)c2ccc3[nH]c(C)c(C)c3c2)c1	x	x	x	x	-1%	x
COc1cc(/C=N\Nc2nc3ccccc3o2)cc(OC)c1OC	4%	u	u	12%	u	24%
COc1cccc(NC(=O)Cn2c(=O)n(-c3ccc(C)cc3)c(=O)c3ccccc32)c1	-3%	x	x	x	-7%	x
O=C(COc1ccc(Br)cc1)c1ccc2c(c1)CCCC2	-8%	16%	16%	5%	u	12%
CCc1nnc(NC(=O)CSc2ccc(-c3ccc(C)cc3)nn2)s1	u	u	u	u	2.4µM*	u
C=CCN(C(=O)C1=NN(C2CCS(=O)(=O)C2)C(=O)CC1)c1nc(-c2ccc([N+](=O)[O-])cc2)cs1 (stereo not drawn)	11µM*	u	4µM*	12%	-18%	2.8µM*
COc1cc2nc(CN3CCN(S(=O)(=O)c4ccccc4)CC3)[nH]c(=O)c2cc1OC	x	u	0%	-1%	0%	-3%
COc1ccc(S(=O)(=O)N(C)c2ccc(C(=O)Nc3ccccc3C(=O)N3CCOCC3)cc2)cc1OC	x	-2%	-4%	-3%	4%	-2%
CCN(CC)c1ccc(C=C2C(=O)OC(C)(C(C)(C)C)OC2=O)cc1 (stereo not drawn)	9%	u	-5%	1%	-1%	2%
CCOC(=O)/C(C#N)=C/Nc1ccsc1C(C)=O	x	u	0%	8%	u	1%

Source: PubChem BioAssay (National Center for Advancing Translational Sciences (NCATS))
